Screening data (PubChem)
GRP78 ERSR act: inducers of ER stress response in human glioma cells | U87-MG GRP78 promoter luciferase reporter, 16 h | Potency, µM, hits mostly activators | actives 0.02% (n = 420,000); note: series mostly up to about 76 µM; nearly all actives have a fitted effect of over 35% in size
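Stably transfected U87-MG glioma cells carrying a GRP78-based luciferase sensor; 16 h compound incubation. Luminescence end-point read 10 min after Bright-Glo addition at room temperature.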
FUS yeast rescue: FUS proteinopathy suppression in yeast; S. cerevisiae FUS-expressing, growth rescue, OD600, 24 h; Potency, µM (titrated, usually from 76.6 µM), actives largely listed as activators; actives 0.24% (n = 390,000); note: nearly all actives have a fitted effect of over 55% in size
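Toxicity suppression screen in FUS-yeast. Cells induced with 2% galactose, starting OD 0.005, treated 24hr at 30C with compounds at multiple final concentrations; growth by OD600.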
aSyn rescue: rescues yeast growth from alpha-synuclein toxicity; actives 0.14% (n = 370,000); Potency, µM (doses to about 46.1 µM), actives largely listed as activators; Yeast expressing alpha-synuclein, growth rescue, BacTiter-Glo, 24 h; note: nearly all actives have a fitted effect of over 65% in size
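Rescue of yeast growth: cells expressing toxic alpha-synuclein, induced in galactose at OD600 0.02, incubated with compound 24 h at 30 C. ATP luminescence quantified growth; inhibitors of toxicity appear as activators.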
Abeta rescue: A-beta toxicity reversal in yeast; Potency, µM (doses to about 46.1 µM), hits mostly activators; AID 1347071; yeast expressing A-beta42, growth rescue, OD600, 48 h; response scale: 0% DMSO, 100% iron-clioquinol control; actives 0.063% (n = 410,000); note: nearly all actives have a fitted effect of over 55% in size
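Yeast A-beta toxicity model in growth medium with pinned compounds, 48 h at 30 C; growth read as absorbance at 600 nm. Normalized to FeCl3/clioquinol equimolar mix (positive) and DMSO (negative).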
TDP43 rescue: inhibitors of TDP-43 toxicity in yeast; TDP-43 expressing yeast growth rescue, BacTiter-Glo, 24 h; Potency, µM (series often up to 46.1 µM), most hits filed as activators; actives 1.8% (n = 410,000); note: nearly all actives have a fitted effect of over 50% in size
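Luminescence from BacTiter-Glo reports growth of TDP-43-expressing yeast after 24 hr at 30 deg C with compound. Cells were raffinose-pregrown to mid-log, then seeded in galactose medium at OD600=0.02.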
MBNL1-CUG inh: inhibitors of human MBNL1 binding to CUG repeat RNA; Q9NR56; TR-FRET MBNL1-His/biotin-(CUG)12 binding, 665/545 ratio; Potency, µM (doses to about 57.5 µM), usual class: inhibitors; actives 0.036% (n = 280,000); AID 2675; active = well fitted inhibition curve with a large enough effect in the signal ratio, with a control signal flat, not every such curve was filed as active; inconclusive = small, poorly fitted or top-dose-only effect, or effect the other way, or a change in a side signal; inactive = no such curve, though single readings can be large or run the other way; the % refers to the signal ratio
Target sequence (Q9NR56 whole entry, looked up): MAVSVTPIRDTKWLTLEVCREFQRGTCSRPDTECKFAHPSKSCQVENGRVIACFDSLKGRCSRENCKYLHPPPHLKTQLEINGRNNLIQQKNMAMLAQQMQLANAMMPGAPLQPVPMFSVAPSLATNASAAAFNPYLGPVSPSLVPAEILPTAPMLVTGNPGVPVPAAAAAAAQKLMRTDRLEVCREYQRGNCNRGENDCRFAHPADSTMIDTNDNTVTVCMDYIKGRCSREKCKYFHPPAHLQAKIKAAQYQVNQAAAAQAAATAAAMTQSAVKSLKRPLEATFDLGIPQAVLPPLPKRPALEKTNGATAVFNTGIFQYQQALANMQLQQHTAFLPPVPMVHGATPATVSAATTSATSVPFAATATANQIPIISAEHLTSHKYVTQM
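His-tagged MBNL1 binding to biotinylated (CUG)12 RNA was measured by TR-FRET using terbium anti-His antibody (0.055 ng/ul final) and streptavidin-XL665 (5 nM final). Compounds were titrated 92 nM to 58 uM; 60 min at room temperature.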
A number is an active result; i = inactive; ? = inconclusive; nt = not tested or not shown; [ ] = remark or other dose. Shown are actives, neighbours in structure and some others; about 2% of the full set was active somewhere. Unless noted, calls come from the whole dose curve; as a rule, active = well fitted curve in the direction sought with a large enough effect; inconclusive = small, poorly fitted or top-dose-only effect, or another doubt; inactive = no such curve, though single readings can be large; an effect the other way counts as inactive or inconclusive.

SMILES	GRP78 ERSR act	FUS yeast rescue	aSyn rescue	Abeta rescue	TDP43 rescue	MBNL1-CUG inh
O=C1c2ccccc2NC(c2cn[nH]c2-c2ccccc2)N1O (configuration not stated)	i	nt	i	i	i	i
Cc1ccc(C(=O)OCn2ncc(Cl)c(Cl)c2=O)cc1	i	i	i	i	3.2µM	i
O=C1CCC(c2ccccc2)=NN1	i	i	i	i	i[9.22 µM]	i
Cc1ccc(Oc2ncnc(N)c2[N+](=O)[O-])cc1C	i	i	i	i	11.2µM	?
C[C@@H](O[C@H]1OCCN(Cc2n[nH]c(=O)[nH]2)[C@@H]1c1ccc(F)cc1)c1cc(C(F)(F)F)cc(C(F)(F)F)c1	i	nt	nt	nt	nt	nt
COCCCNc1nc2ccccc2nc1NS(=O)(=O)c1ccc(Cl)cc1	i	i	i	i	i	i
Cc1ccc(Cc2c(-c3ccccc3)nc3ccc(Br)cn23)cc1	i	i	i	i	22.4µM	nt
O=C(NC1CCCCN(Cc2ccc(Cl)cc2)C1=O)C1C2CC3CC(C2)CC1C3 (configuration not stated)	nt	i	nt	nt	nt	nt
O=C1C(N2CCOCC2)=C(n2nnc3ccccc32)C(=O)c2ccccc21	i	i	i	i	22µM	?
COc1ccc(C(O)c2nc(-c3cccc(C(C)C)c3)cs2)cc1 (configuration not stated)	i	i	i	i	35µM	nt
Cc1cc(Br)ccc1NC(=S)NCCc1ccccc1	i	i	i	11µM	?	i
COc1cc(OC)c(OC)cc1/C=C/c1nccc2ccccc12	i	nt	i	nt	nt	nt
COc1ccc(OC)c(-c2csc(NC(=O)Cc3ccccc3OC)n2)c1	i	i	i	i	10µM	i
O=C1c2ccccc2C2N1CCCN2C(=O)c1sc2ccccc2c1Cl (configuration not stated)	i	i	i	i	18µM	nt
COC(=O)N/N=C/c1cc(Br)ccc1O	i	i	i	i	i	i
CCC1CN(C(=O)N2CCC(C(=O)N3CCN(c4cc(C)ccc4C)CC3)CC2)c2ccccc2O1 (configuration not stated)	i	?	nt	i	22.4µM	nt
Cn1ccc2c(-c3ccc(C(=O)O)cc3)cc3c(c21)C1CCC3C1 (configuration not stated)	i	i	i	i	28µM	nt
COc1cc(=O)n2c(c1C(=O)N(C)Cc1nonc1C)CCN(Cc1ccsc1)CC2	i	nt	nt	nt	nt	nt
COc1ccc(C(=O)c2sc(Nc3ccccc3F)nc2N)cc1	?	i	i	i	20µM	?
OCCN1CCCC12CCC(c1ccccc1)CC2 (configuration not stated)	nt	i	nt	nt	nt	nt
Cc1ccc(/C=N/NC(=O)c2cc(-c3ccncc3)nc3ccccc23)o1	i	i	i	i	i	?
COc1cc(=O)n2c(c1C(=O)NC(C)c1ccco1)CCN(Cc1cc(C)ccc1C)CC2 (configuration not stated)	i	nt	nt	nt	nt	nt
COc1ccc(OCc2cc(-c3ccc(Cl)cc3)no2)cc1	i	i	i	i	i	i
Nn1c(SCC(=O)Nc2ccc(OCc3ccccc3)cc2)nnc1-c1cc(-c2ccccc2)n[nH]1	nt	i	nt	nt	nt	nt
CCOc1ccccc1NS(=O)(=O)c1c(C(=O)OC)sc2cccc(F)c12	i	i	nt	i	i	nt
SMILES	GRP78 ERSR act	FUS yeast rescue	aSyn rescue	Abeta rescue	TDP43 rescue	MBNL1-CUG inh
O=C(c1ccc(Cl)cc1Cl)n1nnc2ccccc21	i	nt	nt	nt	nt	nt
CC1=C(C(=O)Nc2cc(C)ccc2C)C2(CCCCCC2)OC1=O	i	i	nt	i	i	nt
COc1ccc2oc(-c3ccccc3)c(C(N)=O)c2c1	i	i	i	i	13µM	i
COc1ccccc1OC(C)C(=O)N1CCC(c2nc3ccccc3s2)CC1 (configuration not stated)	i	i	nt	i	14µM	nt
CC(C)NC(=O)C1(N2C(=O)c3ccccc3C2=O)CCCC1	i	i	i	i	11µM	nt
COc1ccc(OC)c(NC(=O)Nc2ccc(O)c3ccccc23)c1	i	28µM	i	i	i	nt
CC(=O)c1cccc(NC(=O)C2(C)Cc3c(-c4cccc(C(F)(F)F)c4)ccnc3O2)c1 (configuration not stated)	i	?	?	i	35µM	nt
CC(C)(C)c1nnc(N/N=C/c2ccccc2O)n(N)c1=O	i	i	18µM	11µM	i	i
COc1ccccc1CNc1ncnc2sc(C(=O)N3CCN(C)CC3)c(C)c12	i	nt	nt	nt	nt	nt
CCOC(=O)C1=CCN(S(=O)(=O)c2ccc(F)cc2)C1c1ccc(Br)cc1 (configuration not stated)	i	i	i	i	35µM	nt
COc1cc(CN2CCCC(n3cc(C(=O)N4CCCCC4)nn3)C2)cc(OC)c1 (configuration not stated)	i	nt	nt	nt	nt	nt
CCCCn1c(N)c(N(CCOC)C(=O)c2oc3ccc(Br)cc3c2C)c(=O)[nH]c1=O	i	16µM	i	i	i	nt
Cc1noc2ncnc(Sc3ccc(Br)cc3)c12	i	i	i	i	5.62µM	i
CC(OP(=O)(O)C(NC(=O)[C@H](Cc1ccc(O)cc1)NC(=O)OC(C)(C)C)C(C)C)C(=O)O (some centres not stated)	nt	i	nt	nt	nt	nt
COc1ccc(CC(=O)N2CCN(c3ccccc3F)CC2)cc1OC	i	i	i	i	nt	i
O=C(Oc1cc2oc(=O)cc(-c3ccccc3)c2cc1Cl)C1CCCCC1	i	i	i	i[9.22 µM]	3.5µM	i
CCOc1ccc(C=Nn2c(-c3ccc(F)cc3)n[nH]c2=S)cc1	nt	i	nt	nt	nt	nt
COCc1c(C(=O)N2CCN(S(=O)(=O)c3ccccc3Cl)CC2)oc2ccccc12	i	i	i	i	11µM	nt
Cn1cccc1C(=O)N1CCN(S(=O)(=O)c2ccc(C(C)(C)C)cc2)CC1	nt	i	nt	nt	nt	nt
COc1ccc(Nc2ncc(C(=O)N3CCN(c4ccc(F)cc4)CC3)c3ccccc23)cc1	i	?	i	i	i	i
COc1cccc(CN(C)C(=O)c2ccc(N3CCCC3)c([N+](=O)[O-])c2)c1	i	i	i	i	20µM	?
Cc1cccnc1Nc1nc(-c2ccc(O)cc2O)cs1	i	i	?	i	22µM	i
CCOC(=O)c1nnn(-c2nc(OC)nc(N3CCCCC3)n2)c1-c1ccccc1	nt	nt	nt	nt	nt	i
Cc1ccc(C2=NS(=O)(=O)N(C)C(C(=O)Nc3ccc(F)cc3F)=C2)cc1	i	i	i	i	i	?
CCN(CCCN(C)C)c1ccc(/C=C/c2ccnc3ccccc23)cc1	i	nt	i	nt	nt	nt
SMILES	GRP78 ERSR act	FUS yeast rescue	aSyn rescue	Abeta rescue	TDP43 rescue	MBNL1-CUG inh
CC(C)Oc1ccc(C(=O)N2CCC(c3nc4ccccc4s3)CC2)cc1	i	i	nt	i	i	nt
C/C(=N/NC(=O)c1ccncc1)c1cc2ccc(O)cc2oc1=O	i	nt	i	i	i	nt
CC(C)(C)c1ccc(C(=O)N2CCNCC2)cc1	i	i	i	i	i	i
S=c1[nH]c2ccccc2n1CCOc1ccccc1	i	i	i	11µM	?	i
CC(C)(C)NC(=O)C(c1ccc(C#N)cc1)n1c(=O)c(-c2cc3ccccc3[nH]2)nc2ccccc21 (configuration not stated)	nt	?	13µM	?	i	nt
O=C(c1ccc2nc(-c3ccccc3)c(-c3ccccc3)nc2c1)N1CCCCC1	i	i	i	i	35.5µM	?
